Data on 14 molecules can be found in PubChem BioAssay (EPA / NIEHS).

Read-out in experiment [1]: Collagen I, COL1A1 (gene 1277)
Briefly: BSK_MyoF_CollagenI: BioMAP Diversity Plus: MyoF Assay for Collagen I Biomarker Activity (AID 2284238). The conditions noted are these: primary human lung fibroblasts. The method, boiled down:
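Primary human lung fibroblasts (MyoF system) treated 24 h; Collagen I quantified by ELISA and fitted in positive direction against DMSO. Parallel SRB total-protein staining assessed overt cytotoxicity.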

Read-out in experiment [2]: Collagen III, COL3A1 (gene 1281)
Briefly: BSK_MyoF_CollagenIII: BioMAP Diversity Plus: MyoF Assay for Collagen III Biomarker Activity (AID 2284239). The conditions noted are these: primary human lung fibroblasts. The method, boiled down:
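Primary human lung fibroblasts (BioMAP MyoF system) exposed 24 h. Collagen III measured by ELISA; positive-direction fit relative to DMSO.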

Read-out in experiment [3]: Interleukin 17F (IL17F), IL17F (gene 112744)
Briefly: BSK_BT_xIL17F: BioMAP Diversity Plus: BT Assay for Interleukin 17F (IL17F) Biomarker Activity (AID 2284243). The conditions noted are these: primary human B cells with PBMC. The method, boiled down:
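Human PBMC co-cultured with B cells, compound exposure 24 h; secreted IL-17F quantified by Luminex xMAP, referenced to DMSO control. PBMC viability measured in parallel by Alamar Blue reduction.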

Read-out in experiment [4]: Actin alpha 1 (ACTA1), ACTA1 (gene 58)
Briefly: BSK_MyoF_ACTA1: BioMAP Diversity Plus: MyoF Assay for Actin alpha 1 (ACTA1) Biomarker Activity (AID 2284244). The conditions noted are these: primary human lung fibroblasts. The method, boiled down:
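Lung fibroblasts, human primary, 24 h compound exposure → a-SMA ELISA. Positive-direction fit vs DMSO control.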

Read-out in experiment [5]: Interleukin 2 (IL2), IL2 (gene 3558)
Briefly: BSK_BT_xIL2: BioMAP Diversity Plus: BT Assay for Interleukin 2 (IL2) Biomarker Activity (AID 2284245). The conditions noted are these: primary human B cells with PBMC. Summed up:
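B cell + PBMC co-culture (human primary), compound added, 24 h incubation; secreted IL-2 measured multiplexed on Luminex xMAP; gain-of-signal fit vs DMSO.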

Read-out in experiment [6]: Basic fibroblast growth factor (bFGF), FGF2 (gene 2247)
Briefly: BSK_MyoF_bFGF: BioMAP Diversity Plus: MyoF Assay for Basic fibroblast growth factor (bFGF) Biomarker Activity (AID 2284246). The conditions noted are these: primary human lung fibroblasts. The method, boiled down: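 ELISA-measured bFGF level serves as the read-out, taken 24 h after chemical dosing of human lung fibroblasts. Values represent signal gain over the DMSO negative control.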

Read-out in experiment [7]: Monokine induced gamma interferon (MIG), CXCL9 (gene 4283)
Briefly: BSK_KF3CT_MIG: BioMAP Diversity Plus: KF3CT Assay for Monokine induced gamma interferon (MIG) Biomarker Activity (AID 2284248). The conditions noted are these: primary human keratinocytes with fibroblasts. The method, boiled down: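 Human keratinocyte–foreskin fibroblast co-culture; MIG measured by ELISA 24 h after chemical dosing, fitted upward versus DMSO. Cytotoxicity was assessed in parallel cultures by SRB total-protein staining read at 560 nm.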

Read-out in experiment [8]: Vascular cell adhesion molecule 1 (VCAM1), VCAM1 (gene 7412)
Briefly: BSK_BF4T_VCAM1: BioMAP Diversity Plus: BF4T Assay for Vascular cell adhesion molecule 1 (VCAM1) Biomarker Activity (AID 2284249). The conditions noted are these: primary human bronchial epithelial cells with fibroblasts. Summed up: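 Human bronchial epithelial cell and dermal fibroblast co-culture exposed 24 h. VCAM-1 measured by ELISA; parallel SRB total-protein staining for cytotoxicity. Fitted in positive direction relative to DMSO.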

Read-out in experiment [9]: Collagen I, COL1A1 (gene 1277)
Briefly: BSK_hDFCGF_CollagenI: BioMAP Diversity Plus: hDFCGF Assay for Collagen I Biomarker Activity (AID 2284250). The conditions noted are these: primary human foreskin fibroblasts. The method, boiled down:
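Human skin primary fibroblasts dosed with test chemical, harvested at 24 h, Collagen I quantified by ELISA; parallel SRB staining (0.1% SRB after 10% TCA fixation, 560 nm) tracked cytotoxicity.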

Read-out in experiment [10]: Plasminogen activator inhibitor-1 (PAI1), SERPINE1 (gene 5054)
Briefly: BSK_KF3CT_PAI1: BioMAP Diversity Plus: KF3CT Assay for Plasminogen activator inhibitor-1 (PAI1) Biomarker Activity (AID 2284252). The conditions noted are these: primary human keratinocytes with fibroblasts. Summed up: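 ELISA read-out of PAI-1 taken 24 h after chemical treatment of a human skin primary co-culture of keratinocytes and foreskin fibroblasts. Increases over DMSO-treated wells defined activity.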

Read-out in experiment [11]: Monocyte Chemoattractant Protein-1 (MCP1), CCL2 (gene 6347)
Briefly: BSK_IMphg_MCP1: BioMAP Diversity Plus: IMphg Assay for Monocyte Chemoattractant Protein-1 (MCP1) Biomarker Activity (AID 2284253). The conditions noted are these: primary human endothelial cells with macrophages. Summed up: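 Human venular endothelial cells co-cultured with macrophages; MCP-1 measured by ELISA 24 hours post-dose and fitted against DMSO. Cytotoxicity monitored by SRB total-protein staining in parallel cultures.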

Experiment [12] can be described thus: CCTE_Mundy_HCI_Cortical_NOG_BPCount: CCTE's Neurite Outgrowth Assay in rat cortical cells for Branch Point Count, Mundy Lab (AID 2284237).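 On AC50: branch points counted about two days after chemical exposure.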 Summed up:
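Measured 50.33 h after dosing, this morphology endpoint uses rat primary cortical cultures labelled for betaIII-tubulin. Branch points are quantified by high-content imaging, with DMSO as negative control and baseline.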

The nature of experiment [13]: CCTE_Mundy_HCI_hNP1_Casp3_7: CCTE's Caspase-Glo 3/7 Assay in human neuroprogenitor cells for Apoptosis, Mundy Lab (AID 2284240). The method, boiled down:
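Neuroepithelial-lineage stem cells from WA09 embryonic cells were treated with chemicals after 40–44 h of culture. Twenty-four hours later, caspase-3/7 activation was detected luminescently after a 30 min room-temperature reagent step, with DMSO as baseline.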

A short description of experiment [14]: CCTE_Mundy_HCI_hNP1_CellTiter: CCTE's Cell Titer-Glo 2 Assay in human neuroprogenitor cells for Viability, Mundy Lab (AID 2284241; active means hit-call score of the fitted dose curve at least 0.9, where 1 is the maximum;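 on AC50: a hit is a drop in ATP luminescence versus DMSO meaning reduced viability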). Summed up: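 Measures ATP content in human neural progenitors derived from WA09 embryonic cells. Read-out at 26.5 hours after dosing, with DMSO serving as the negative control and baseline.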
Experiment [15] can be described thus: CCTE_Mundy_HCI_Cortical_NOG_NeuronCount: CCTE's Neurite Outgrowth Assay in rat cortical cells for Neuron Count, Mundy Lab (AID 2284236; active means hit-call score of the fitted dose curve at least 0.9, where 1 is the maximum;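 further: neurons counted by imaging betaIII-tubulin and Hoechst stained cortical cells; cells exposed to compound for about 48 hours before fixation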). The method, boiled down:
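Read-out: neuron number by high-content imaging of betaIII-tubulin (Alexa Fluor-488) and Hoechst-labelled rat primary cortical cells.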

Experiment [16] can be described thus: CCTE_Mundy_HCI_Cortical_Synap_Neur_Matur_NeuronCount: CCTE's Synaptogenesis and Neurite Maturation Assay in rat cortical cells for Neuron Count, Mundy Lab (AID 2284242; active means hit-call score of the fitted dose curve at least 0.9, where 1 is the maximum;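 on AC50: hits reduce neuron count versus DMSO baseline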). Summed up:
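Neuron number was scored by automated high-content imaging of Hoechst- and MAP2-labelled rat primary cortical cells. Glial growth was arrested with AraC at DIV 5, compounds were applied from DIV 7, and cultures ended at DIV 12.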

Experiment [17] in a line: UKN4_HCS_LUHMES_cell_viability: Viability Assessment in the University of Konstanz (UKN) Leist Lab Neurite Outgrowth Assay in human LUHMES cells (UKN4) (AID 2284232). The method, boiled down: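 Fluorescence intensity from high-content imaging of Hoechst H-33342/calcein-AM-stained cells served as the viability read-out. Human LUHMES precursors were differentiated 2 days, replated and treated 24 h; curves were fitted bidirectionally against DMSO.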

A short description of experiment [18]: UKN2_HCS_IMR90_cell_viability: Viability Assessment in the University of Konstanz (UKN) Leist Lab Neural Crest Cell Migration Assay in human induced IMR90 Pluripotent Stem Cells (UKN2) (AID 2284233).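 Further: viability of neural crest cells differentiated from IMR90 iPSC measured by calcein-AM fluorescence imaging; cells exposed to compound for 24 h after a 24 h migration phase.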 Summed up: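 iPSC-derived (IMR90) neural crest cells seeded around silicone stoppers on PLO/laminin/fibronectin; after 24 h migration in N2-S with EGF/FGF, chemical added for 24 h. Calcein-AM/Hoechst stained 30 min, high-content imaged; bidirectional fit versus DMSO.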

The nature of experiment [19]: TAMU_PeakParms_SingleDonor1434_QT: Texas A&M University (TAMU) 1.5-hr Human Induced Pluripotent Stem Cell (iPSC)-derived Cardiomyocytes Calcium (Ca+2) Flux Assay for Cardiotoxicity: QT (decay-rise ratio) (AID 2284235; active means hit-call score of the fitted dose curve at least 0.9, where 1 is the maximum). The method, boiled down:
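iPSC-derived cardiomyocytes (single donor 1434) dosed at 0.2, 1, 10, 100 uM final in 0.5% DMSO, 90 min at 37C. Ca2+ flux fluorescence decay/rise ratio; EC05 (5% increase versus DMSO) as POD, excluding beat-arrest and severe-notch data.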

A short description of experiment [20]: TAMU_HCS_1.5hr_SingleDonor1434_Cytotoxicity: Cytotoxicity Assessment using High-content Screening (HCS) Fluorescent Imaging for the Texas A&M University (TAMU) 1.5-hr Human Induced Pluripotent Stem Cell (iPSC)-derived Cardiotoxicity Assay (AID 2284234; active means hit-call score of the fitted dose curve at least 0.9, where 1 is the maximum). Summed up:
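Human iPSC-derived cardiomyocytes dosed at 0.2, 1, 10, 100 uM final (0.5% DMSO) for 90 min at 37 C. Hoechst 33342-stained nuclei counted by 10x high-content imaging; POD is EC10, a 10% drop in total cell count versus DMSO.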

Where “and” joins values, the source holds several entries; their conditions need not be identical. Identical values can stand only once. Records with an inconclusive call do not appear. Calls of active or inactive are those of the source. How the source made its calls, unless noted: active means hit-call score of the fitted dose curve at least 0.9, where 1 is the maximum; inactive means score below 0.9.

For the molecule `C[Si](C)(C)C(F)(F)C(F)(F)C(F)(F)F`, the outcome in experiment [1], in [2], in experiment [3], in [4], in experiment [5] and in [6] was inactive. Also, the outcome in experiment [7], in [8], in [9], in experiment [10] and in experiment [11] was inactive.
On to `OC(Cn1cncn1)(Cn1cncn1)c1ccc(F)cc1F`, for which the molecule was classed as inactive in experiment [12], in experiment [13] and in [14].
By AC50 is commonly meant the concentration giving half of the maximal activity seen. Turning to `OC(O)(C(F)C(O)(O)C(F)(F)F)C(F)(F)F`, the result in experiment [1], in [2], in experiment [14], in experiment [4], in [6] and in experiment [7] was inactive. Also, the outcome in [8], in [9], in experiment [10] and in experiment [11] was inactive. The AC50 in [13] was 13.4 µM (active); in experiment [3] it was 46.7 µM (active) and 30 µM (active); in experiment [5], 40.6 µM (active) and 22.3 µM (active).
With `C[C@]12C=CC(=O)C=C1CC[C@H]1[C@@H]3C[C@@H](O)[C@](O)(C(=O)CO)[C@@]3(C)C[C@H](O)[C@@]12F`, the AC50 in experiment [15] is 23.6 µM (active); in experiment [12], 20.1 µM (active); in experiment [13] it was 23 µM (active); in experiment [14], 25.6 µM (active); in experiment [16], 3.75 µM (active).
Consider `Cn1cc[nH]c1=S`, for which the molecule was classed as inactive in [15], in [12], in experiment [13] and in [14].
As to `c1ccc2cc3ccccc3cc2c1`, the molecule was called inactive in experiment [15], in [12], in [13] and in experiment [14].
Consider `S=P(N1CC1)(N1CC1)N1CC1`, for which the outcome in experiment [1], in experiment [2], in [4], in [5] and in experiment [6] was inactive. Besides, in experiment [3], the AC50 is 20.9 µM (active).
As to `Nc1ccn([C@@H]2O[C@H](CO)[C@@H](O)[C@@H]2O)c(=O)n1`, the outcome in experiment [17], in [18] and in experiment [14] was inactive. Further, the AC50 in [15] was 1.58 µM (active) and 2.33 µM (active); in [12], 11.9 µM (active) and 3 µM (active); in experiment [13], 29 nM (active) and 290 nM (active); in [16], 4.39 µM (active) and 3.57 µM (active).
For the molecule `OCc1c[nH]c2ccccc12`, the result in [1], in experiment [2], in experiment [3], in experiment [4] and in [6] was inactive. In [5], the AC50 is 1.81 µM (active).
For `CCCC(CCC)C(=O)O`, the call in experiment [17], in experiment [18], in experiment [19], in experiment [12], in experiment [14] and in experiment [16] was inactive. In experiment [13], the AC50 is 1500 µM (active).
`CC(C)C(=O)Nc1ccc([N+](=O)[O-])c(C(F)(F)F)c1`: the outcome in experiment [20] and in [19] was inactive.
On to `NNC(=O)c1ccncc1`, for which the outcome in experiment [12], in experiment [13], in [14] and in experiment [16] was inactive.
As to `COc1cc2c(c(OC)c1OC)-c1ccc(OC)c(=O)cc1[C@@H](NC(C)=O)CC2`, the result in experiment [19] was inactive. For the same molecule, the AC50 in experiment [15] is 0.0535 µM (active); in experiment [12] it was 0.00988 µM (active); in experiment [13], 0.0228 µM (active); in experiment [14], 0.0224 µM (active); in experiment [16], 0.0339 µM (active).
As for `OCCC(F)(F)C(F)(F)C(F)(F)C(F)(F)F`, the result in experiment [1], in [2], in [3], in [4], in experiment [5] and in experiment [6] was inactive. Also, the outcome in [7], in experiment [8], in experiment [9], in experiment [10] and in experiment [11] was inactive.
